Assay outcomes deposited in PubChem BioAssay by Broad Institute.
This is a sample that favours compounds with a hit; in the whole collection about 8.1% have one here.
PD-1 reversal = activators reversing PD-1 mediated T-cell inhibition; primary human CD4 T cells, PD-L1 beads, CellTiter-Glo 96 h; 29,000 tested, under 10 active; AID 2316; activation, % (concentration not given with the values); call rule not given here;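 further: 0% = median vehicle wells and 100% = positive control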
MITF inhib = blocks MITF activity | TRPM1 promoter luciferase, luminescence, 24 h | inhibition, % (concentration not given with the values) | actives 0.28% (n = 37,000) | AID 2240; in the data active means inhibition above about 85%;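 further: human melanocyte line stably carrying TRPM1 promoter luciferase reporter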
Shh pathway inh = blocks Sonic Hedgehog signaling. actives 2.1% (n = 22,000). inhibition, % (test concentration not listed). AID 2313. Shh-LIGHT2 Gli-luciferase reporter, 30 h;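 active means mean inhibition across valid replicates above about 65%, limit read from the data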;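 further: pathway switched on by Shh-conditioned medium diluted 1 in 25 in low serum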
NOMO-1 viab = STK33 inhibitor candidate reducing NOMO-1 cell viability | actives 7.5% (n = 37,000) | inhibition, % (no concentration beside the values) | NOMO-1 AML viability, CellTiter-Glo luminescence, 72 h; in the data active means inhibition above about 80%
* marks the source's active call; other numbers are inactive results; x = not tested or not shown.

SMILES | PD-1 reversal | MITF inhib | Shh pathway inh | NOMO-1 viab
O=C(CSc1nnc(-c2ccccn2)n1-c1ccccc1)Nc1ccc(Br)cc1 | -1.8 | 11.9 | x | 30.1
COc1ccc(OC)c(NC(=O)c2ccc(Cl)c(S(=O)(=O)Nc3ccc(C)cc3)c2)c1 | -1.6 | 16.0 | x | 93.0*
CC(C)NC(=O)Nc1cccc2c1O[C@@H](CN(C)Cc1ccc(C(=O)Nc3ccccc3N)cc1)[C@@H](C)CN([C@H](C)CO)C2=O | 2.4 | -5.1 | x | 70.8
CC(C)Cn1c(SCC(=O)c2ccc(Cl)cc2)nc2ccccc2c1=O | -0.1 | 13.1 | 53.8 | 50.6
COc1cc(CCC(C)NC(=O)c2ccco2)ccc1OC(=O)c1ccco1 (stereo not given) | -3.8 | -13.7 | 41.3 | 21.8
CC12CC3(C)CC(C)(C1)CC(CN=Cc1ccc(O)cc1)(C2)C3 | -2.4 | -2.9 | 24.1 | 111.7*
COc1ccccc1NC(=O)CSc1nnc(-c2ccccc2Cl)n1-c1ccccc1 | x | 24.3 | x | 60.7
COc1cc(OC)c(C2=NOC(C(=O)NCc3ccco3)C2)cc1Cl (stereo not given) | 1.2 | 15.3 | x | 128.7*
COc1ccc(OC)c(NC(=O)c2ccc(C)c(S(=O)(=O)Nc3ccc(C)cc3)c2)c1 | -4.9 | 51.1 | x | 102.6*
COc1ccc(NC(=O)Nc2ccc3c(c2)C(=O)N([C@H](C)CO)C[C@H](C)[C@@H](CN(C)Cc2ccc4c(c2)OCO4)OCCCC[C@@H](C)O3)cc1 | x | -16.8 | 7.5 | 21.1
C[C@H]1CN([C@@H](C)CO)C(=O)Cc2cc(NC(=O)Nc3ccccc3)ccc2O[C@H]1CN(C)Cc1ccc(C(=O)Nc2ccccc2N)cc1 | -3.9 | 29.1 | x | 139.4*
C[C@@H]1CN([C@H](C)CO)C(=O)c2cccc(NC(=O)NC3CCCCC3)c2O[C@@H]1CN(C)Cc1ccc(C(=O)Nc2ccccc2N)cc1 | -0.6 | 15.9 | x | 127.1*
C[C@H](CO)N1C[C@H](C)[C@H](CN(C)Cc2ccc(C(=O)Nc3ccccc3N)cc2)Oc2ccc(NC(=O)C3CCCCC3)cc2CC1=O | -3.1 | 14.9 | x | 140.7*
Cc1ccc(S(=O)(=O)N(C)C[C@@H]2Oc3c(NC(=O)Nc4ccc(F)cc4)cccc3C(=O)N([C@@H](C)CO)C[C@@H]2C)cc1 | -2.8 | 30.0 | 107.8* | 57.4
CC(Sc1nc2ccccc2c(=O)[nH]1)C(=O)Nc1cccc(Cl)c1 (stereo not given) | 2.9 | 42.8 | x | -7.3
CC(=O)c1ccccc1OC(=O)CCN1C(=O)C2C3c4ccccc4C(c4ccccc43)C2C1=O (stereo not given) | x | -15.0 | x | 15.8
Cc1ccccc1-c1nc(SCC(=O)Nc2ccc(Br)c(Cl)c2)n[nH]1 | 0.7 | -3.0 | x | -4.5
COc1ccc(Cl)cc1N(CC(=O)N1CCN(c2cccc(Cl)c2)CC1)S(C)(=O)=O | -0.4 | -14.2 | x | 17.8
O=C(Nc1nc(-c2ccccc2)cs1)C12CC3CC(CC(C3)C1)C2 | -0.1 | -19.6 | -86.3 | 108.3*
CCc1ccc(-n2c(SCC(=O)Nc3cc(Cl)ccc3C)nnc2-c2ccncc2)cc1 | -2.8 | 15.0 | x | 36.3
Cc1noc(C)c1S(=O)(=O)Nc1ccc2c(c1)CC(=O)N([C@H](C)CO)C[C@@H](C)[C@H](CN(C)Cc1ccc(Cl)c(Cl)c1)O2 | -1.9 | -6.9 | 15.3 | 97.5*
C[C@H](CO)N1C[C@H](C)[C@H](CN(C)Cc2ccc(C(=O)Nc3ccccc3N)cc2)Oc2ccc(NS(=O)(=O)c3ccc(Cl)cc3)cc2C1=O | 0.7 | 7.1 | x | 96.3*
COC(=O)c1ccc(NC(=O)CSc2nnc(-c3ccccc3)n2-c2ccccc2)cc1 | -0.3 | -2.1 | x | 29.4
c1ccc2c(Cc3c[nH]c4ccccc34)c[nH]c2c1 | x | 25.1 | -23.0 | -9.9
COc1ccc(Cl)cc1Nc1nc(N)nc(-c2cc3ccccc3o2)n1 | x | 28.0 | x | 95.0*
SMILES | PD-1 reversal | MITF inhib | Shh pathway inh | NOMO-1 viab
C[C@H]1CN([C@@H](C)CO)C(=O)Cc2cc(NS(=O)(=O)c3ccc(F)cc3)ccc2O[C@H]1CN(C)Cc1ccccc1 | -0.2 | 5.3 | 20.5 | 23.6
COC(=O)c1cc2ccccc2[nH]1 | 0.2 | 8.6 | 2.1 | 27.2
C[C@@H]1CN([C@@H](C)CO)C(=O)c2cccc(N(C)C)c2O[C@H]1CN(C)Cc1ccc(Cl)c(Cl)c1 | x | 9.1 | 3.1 | 97.3*
CN1C(=O)c2cccc3cccc(c23)[S+]1c1ccccc1C(=O)O (stereo not given) | 3.1 | -2.1 | -34.9 | 19.8
C[C@H]1CN([C@@H](C)CO)C(=O)Cc2cc(NC(=O)Nc3ccc4c(c3)OCO4)ccc2O[C@@H]1CN(C)Cc1ccc(C(=O)Nc2ccccc2N)cc1 | -0.2 | -41.1 | x | -9.0
CCn1c(SCC(=O)Nc2ccccc2F)nnc1-c1ccccc1 | 1.3 | -7.9 | x | -8.1
COC(=O)c1cccc(N=C(N)N=C(N)N)c1 | 0.0 | -23.0 | x | -9.1
C[C@@H]1CN([C@@H](C)CO)C(=O)c2cccc(NS(C)(=O)=O)c2O[C@@H]1CN(C)Cc1ccc(C(=O)Nc2ccccc2N)cc1 | -0.9 | 16.4 | x | 122.9*
Cc1cc(C(=O)N(c2ccccc2)C(C)C2CC2)c(Cl)cc1Cl (stereo not given) | -1.7 | 30.5 | 9.6 | 133.5*
C[C@@H]1CN([C@H](C)CO)C(=O)Cc2cc(NC(=O)Nc3cccc4ccccc34)ccc2O[C@H]1CN(C)Cc1ccc(C(=O)O)cc1 | 2.2 | 2.2 | 7.2 | 1.2
COc1ccc(NC(=O)Nc2ccc3c(c2)CC(=O)N([C@@H](C)CO)C[C@@H](C)[C@@H](CN(C)Cc2ccc(C(=O)Nc4ccccc4N)cc2)O3)cc1 | 1.4 | -8.9 | x | 86.4*
CC1CC(=O)C2=C(CCC34OC23C(=O)c2cccc(O)c2C4O)C1 (stereo not given) | -1.8 | 14.8 | -2.9 | 99.7*
C[C@@H]1CN([C@H](C)CO)C(=O)Cc2cc(NC(=O)Nc3ccc4c(c3)OCO4)ccc2O[C@@H]1CN(C)Cc1ccc(-c2ccccc2)cc1 | -6.9 | 37.7 | 40.7 | 72.8
CCn1c(SCC(=O)Nc2ccc(Cl)c(Cl)c2)nnc1-c1cc2cccc(OC)c2o1 | x | 35.9 | x | 99.8*
CC(C)=CCc1c2c(c3occ(-c4ccc(O)cc4)c(=O)c3c1O)C=CC(C)(C)O2 | x | 37.4 | 50.9 | 106.6*
C[C@@H]1CCOC(=O)C=CC=CC(=O)O[C@@H]2C[C@H]3O[C@@H]4C=C(C(=O)O)CC[C@]4(COC(=O)[C@H]1O)[C@]2(C)[C@]31CO1 | -5.9 | 65.0 | 3.7 | 120.6*
CC(NC(=O)c1ccccc1NC(=O)C1COc2ccccc2O1)c1ccccc1 (stereo not given) | -3.4 | -31.3 | x | 26.6
O=C(c1ccccc1)N1CN(C2CCCCC2)Cc2c1sc1c2CCCC1 | 0.3 | 8.6 | -34.0 | 115.8*
C[C@@H]1CN([C@H](C)CO)C(=O)c2cc(NS(=O)(=O)c3ccc(Cl)cc3)ccc2O[C@@H]1CN(C)Cc1ccc(C(=O)Nc2ccccc2N)cc1 | -1.2 | 14.9 | x | 109.0*
NC[C@@H]1O[C@H](C23CC4CC(CC(C4)C2)C3)Cc2c1ccc(O)c2O | x | 1.3 | -7.3 | 106.8*
C[C@@H]1CN([C@H](C)CO)C(=O)Cc2cc(NC(=O)NC3CCCCC3)ccc2O[C@@H]1CN(C)Cc1ccc(Oc2ccccc2)cc1 | -2.8 | 28.4 | x | 110.9*
N#C/C(=C\c1ccc(O)c(O)c1)C(=O)NCCCc1ccccc1 | -1.6 | 2.5 | 86.1* | 92.3*
